This passage reports outcome results from PubChem BioAssay AID602350 (Broad Institute, 2012).

The structures appear in SMILES notation. Measured potencies and affinities stand elsewhere. Active and inactive are the calls of the source.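 The calls were made as follows: active = absorbance falls by 30% or more versus neutral controls, with a potency fitted within twice the top valid dose; inconclusive = no clear call, values can overlap the other calls; inactive = change opposite to expected direction, plus the rest.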

For the assay, the target named is Protein disulfide-isomerase (Homo sapiens) (UniProt P07237). The assay is described as follows: PDI inhibitors, insulin aggregation turbidity, dose response, biochemical, absorbance, cherry-picked samples (AID 602350).
Chain of Protein disulfide-isomerase (Homo sapiens) (P07237 whole entry, looked up): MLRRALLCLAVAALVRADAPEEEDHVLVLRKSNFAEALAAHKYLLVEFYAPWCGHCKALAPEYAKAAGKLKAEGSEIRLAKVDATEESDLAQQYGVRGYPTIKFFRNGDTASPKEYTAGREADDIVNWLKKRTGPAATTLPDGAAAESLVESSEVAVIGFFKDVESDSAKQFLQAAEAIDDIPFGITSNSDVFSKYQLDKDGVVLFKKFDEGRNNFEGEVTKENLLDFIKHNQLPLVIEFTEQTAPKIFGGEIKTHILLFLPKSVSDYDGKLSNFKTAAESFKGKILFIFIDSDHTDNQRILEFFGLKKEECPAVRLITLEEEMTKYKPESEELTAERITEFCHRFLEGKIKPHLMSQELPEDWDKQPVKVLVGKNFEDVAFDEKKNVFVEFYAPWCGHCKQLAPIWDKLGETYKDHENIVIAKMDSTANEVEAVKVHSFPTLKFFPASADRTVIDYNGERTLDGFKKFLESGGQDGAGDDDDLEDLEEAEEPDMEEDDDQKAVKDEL

As for `CCOC(=O)c1oc2cccc(O)c2c1CN(Cc1ccccc1)C(C)=O`, the molecule was called inactive. Turning to `Cc1ccc(NC(=O)CSC(C)C(=O)OCc2cc(=O)oc3cc(O)ccc23)cc1` (stereo not drawn), the outcome was inactive. On to `COc1ccc(CN(C)C[C@@H]2Oc3ccc(NC(=O)Nc4ccccc4)cc3CC(=O)N([C@H](C)CO)C[C@@H]2C)cc1`, for which the molecule was classed as inactive. The value for `Cc1noc(C)c1-c1ccc(C(=O)NCc2ccc(Cl)cc2)c2occc12` was “inactive”; that for `C[C@H](CO)N1C[C@H](C)[C@@H](CN(C)Cc2ccccc2)Oc2ccc(NC(=O)Nc3ccccc3)cc2CC1=O` was “inactive”.

For `Cc1cc(C)cc(CC(=O)N2CCC2(C)C(=O)NS(=O)(=O)c2ccc(Br)cc2)c1` (stereo not drawn), the call was inactive.

Take `COc1ccc(/C=C/C(=O)c2cc(F)ccc2OC(=O)c2ccccc2OC)cc1OC`: the result was inactive. The result for `O=C1NC[C@H](Cc2ccccc2)N(C[C@H]2CCCN2C[C@H](Cc2ccc(O)cc2)N2C[C@H](Cc3ccc(O)cc3)N(CC3CCCCCC3)C(=O)C2=O)C1=O` reads “inactive”.
